According to PubChem BioAssay AID1159580 (chemical genetic matrix, 2015):
In all, about 5,500 compounds went through this assay and about 2,000 (36%) were called active. Not shown: some 18% with an inconclusive outcome. No stated cut-off is given here; in the data, active means normalized growth mostly below about 0.91 (no sharp cut-off); inconclusive means no clear call, values can overlap the other calls; inactive means mostly above about 0.92. The list shows a part of the results.

Assay: chemical genetic growth profiling, strain panel (AID 1159580);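 further: tested at 20 µM; growth read once vehicle control cultures reached saturation at 30 °C; 1 = growth at the plate median or of vehicle wells; lower values mean less growth of the strain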
Conditions: S. cerevisiae deletion strains, growth OD

Measured: normalized growth

COC(=O)[C@]1(C)CC[C@]2(C)CC[C@]3(C)C4=CCc5c(cc(O)c(O)c5C)[C@]4(C)CC[C@@]3(C)C2C1 (some centres not stated)
inactive: locus YAL013W, strain DEP1, active compounds read low 0.992 | locus YBR021W, strain FUR4, active compounds read low 0.985 | locus YBR229C, strain ROT2, active compounds read low 0.989 | locus YCL029C, strain bik1, active compounds read low 0.98 | locus YDL035C, strain GPR1, active compounds read low 0.968 | locus YDL074C, strain BRE1, active compounds read low 0.915 | locus YDL101C, strain DUN1, active compounds read low 0.975 | locus YDL134C, strain PPH21, active compounds read low 1.01 | locus YDL185W, strain tfp1, active compounds read low 0.984 | locus YDL192W, strain arf1, active compounds read low 0.968 | locus YDR101C, strain arx1, active compounds read low 0.947 | locus YDR162C, strain NBP2, active compounds read low 0.992 | locus YDR318W, strain mcm21, active compounds read low 0.994 | locus YDR388W, active compounds read low 0.983 | locus YDR502C, strain sam2, active compounds read low 0.961 | locus YEL061C, strain CIN8, active compounds read low 0.991 | locus YER110C, active compounds read low 0.978 | locus YER155C, strain BEM2, active compounds read low 0.992 | locus YER167W, strain BCK2, active compounds read low 0.992 | locus YGL078C, strain dbp3, active compounds read low 0.981 | locus YGL086W, strain mad1, active compounds read low 0.94 | locus YGL248W, strain PDE1, active compounds read low 0.985 | locus YGR078C, strain PAC10, active compounds read low 0.971 | locus YGR135W, strain pre9, active compounds read low 0.99 | locus YGR252W, strain gcn5, active compounds read low 1.09 | locus YHR030C, strain SLT2, active compounds read low 0.994 | locus YHR079C, strain IRE1 (second series), active compounds read low 0.982 | locus YHR094C, strain hxt1, active compounds read low 0.978 | locus YHR129C, strain ARP1, active compounds read low 0.962 | locus YHR200W, strain rpn10, active compounds read low 0.986 | locus YIL066C, strain RNR3, active compounds read low 0.969 | locus YIL073C, strain SPO22, active compounds read low 0.983 | locus YIL125W, strain kgd1, active compounds read low 0.975 | locus YIR030C, strain dcg1, active compounds read low 0.982 | locus YJL095W, strain BCK1, active compounds read low 0.958 | locus YJL134W, strain LCB3, active compounds read low 0.991 | locus YJL168C, strain set2, active compounds read low 0.978 | locus YJL187C, strain SWE1 (second series), active compounds read low 0.961 | locus YJR043C, strain POL32, active compounds read low 0.989 | locus YKL009W, strain mrt4, active compounds read low 1.03 | locus YKL068W, active compounds read low 0.977 | locus YKL085W, strain MDH1 (second series), active compounds read low 0.977 | locus YKL085W, strain MDH1, active compounds read low 0.977 | locus YKR001C, strain vps1, active compounds read low 0.937 | locus YLR039C, strain RIC1, active compounds read low 0.945 | locus YLR058C, strain SHM2, active compounds read low 0.983 | locus YLR102C, strain apc9, active compounds read low 0.984 | locus YLR262C, strain YPT6, active compounds read low 0.938 | locus YLR268W, strain sec22, active compounds read low 0.939 | locus YLR330W, strain CHS5, active compounds read low 0.988 | locus YLR342W, strain FKS1 (second series), active compounds read low 0.953 | locus YLR371W, strain rom2, active compounds read low 0.955 | locus YML016C, strain PPZ1, active compounds read low 0.982 | locus YML032C, strain rad52, active compounds read low 1.01 | locus YML124C, strain tub3, active compounds read low 0.98 | locus YMR078C, strain ctf18, active compounds read low 0.958 | locus YMR223W, strain ubp8, active compounds read low 0.984 | locus YMR263W, strain SAP30, active compounds read low 0.998 | locus YMR307W, strain GAS1, active compounds read low 0.954 | locus YNL067W, strain RPL9B, active compounds read low 0.998 | locus YNL153C, strain GIM3, active compounds read low 0.973 | locus YNL233W, strain BNI4, active compounds read low 0.951 | locus YNL250W, strain rad50, active compounds read low 0.977 | locus YNL271C, strain bni1, active compounds read low 0.979 | locus YNL298W, strain CLA4, active compounds read low 1.01 | locus YNL307C, strain MCK1, active compounds read low 0.962 | locus YNL322C, strain KRE1, active compounds read low 0.993 | locus YNR052C, strain pop2, active compounds read low 0.985 | locus YOL012C, strain htz1 1.1 | locus YOL147C, strain pex11, active compounds read low 0.998 | locus YOR061W, strain CKA2, active compounds read low 0.981 | locus YOR069W, strain VPS5, active compounds read low 0.984 | locus YOR136W, strain idh2, active compounds read low 0.966 | locus YOR144C, strain elg1, active compounds read low 0.973 | locus YOR184W, strain ser1, active compounds read low 0.902 | locus YOR316C, strain cot1, active compounds read low 0.983 | locus YPR119W, strain clb2, active compounds read low 0.971 | locus YPR141C, strain kar3, active compounds read low 0.968 | locus YPR163C, strain tif3, active compounds read low 0.968 | locus YPR167C, strain met16, active compounds read low 0.976 | strain wtn01, active compounds read low 0.929
active: locus YLR418C, strain cdc73, active compounds read low 0.802
